# Reference: publication PMC11006913
# Residue numbers refer to the chain shown, from its start.
# Legend:
# Experiment in all cases: PBM; 200 nM protein, PBS
# Settings in all cases: dsDNA, one strand shown
# [1] = target: T1, NKX2-4 (Homo sapiens, UniProt Q9H2Z4 175-261, P217L)
# T1 sequence: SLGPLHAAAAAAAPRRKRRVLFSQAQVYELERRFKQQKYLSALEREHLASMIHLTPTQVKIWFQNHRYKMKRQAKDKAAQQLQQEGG
# [2] = target: T2, NKX2-4 (Homo sapiens, UniProt Q9H2Z4 175-261, T231S)
# T2 sequence: T1 sequence with L43P, T57S
# [3] = target: T3, PAX4 (Homo sapiens, UniProt O43316 9-242, R200K)
# T3 sequence: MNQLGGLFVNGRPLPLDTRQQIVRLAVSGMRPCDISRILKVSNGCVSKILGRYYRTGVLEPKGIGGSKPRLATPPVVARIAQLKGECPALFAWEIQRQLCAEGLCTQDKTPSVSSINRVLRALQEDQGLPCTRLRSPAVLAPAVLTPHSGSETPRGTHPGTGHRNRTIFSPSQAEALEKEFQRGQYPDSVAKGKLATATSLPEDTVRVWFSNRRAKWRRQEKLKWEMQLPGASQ
# [4] = target: T4, PAX4 (Homo sapiens, UniProt O43316 9-242)
# T4 sequence: T3 sequence with K192R
# [5] = target: T5, NKX2-4 (Homo sapiens, UniProt Q9H2Z4 175-261)
# T5 sequence: T1 sequence with L43P
# [6] = target: HOXB6 (Homo sapiens, UniProt P17509 132-218, K202E)
# Sequence of HOXB6 (Homo sapiens, UniProt P17509 132-218, K202E) (P17509 132-218 K202E): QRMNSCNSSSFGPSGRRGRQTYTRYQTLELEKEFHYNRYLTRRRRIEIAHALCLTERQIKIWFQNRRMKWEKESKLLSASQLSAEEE
# [7] = target: HOXA2 (Homo sapiens, UniProt O43364 129-215, R185T)
# Sequence of HOXA2 (Homo sapiens, UniProt O43364 129-215, R185T) (O43364 129-215 R185T): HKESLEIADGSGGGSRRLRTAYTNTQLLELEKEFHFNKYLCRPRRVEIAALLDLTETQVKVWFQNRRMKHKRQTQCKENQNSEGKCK
# [8] = target: ALX3 (Homo sapiens, UniProt O95076 139-225, N203Q)
# Sequence of ALX3 (Homo sapiens, UniProt O95076 139-225, N203Q) (O95076 139-225 N203Q): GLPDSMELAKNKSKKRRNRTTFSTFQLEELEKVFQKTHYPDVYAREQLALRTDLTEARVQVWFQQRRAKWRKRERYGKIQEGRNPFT
# [9] = target: T6, PAX4 (Homo sapiens, UniProt O43316 9-242, R200Q)
# T6 sequence: T3 sequence with K192Q
# [10] = target: HOXA2 (Homo sapiens, UniProt O43364 129-215, R185K)
# Sequence of HOXA2 (Homo sapiens, UniProt O43364 129-215, R185K) (O43364 129-215 R185K): as the sequence (O43364 129-215 R185T) above, with T57K counted along it
# [11] = target: T7, PAX4 (Homo sapiens, UniProt O43316 9-242, F177V)
# T7 sequence: T3 sequence with F169V, K192R
# [12] = target: ALX3 (Homo sapiens, UniProt O95076 139-225)
# Sequence of ALX3 (Homo sapiens, UniProt O95076 139-225) (O95076 139-225): as the sequence (O95076 139-225 N203Q) above, with Q65N counted along it
# [13] = target: T8, NKX2-4 (Homo sapiens, UniProt Q9H2Z4 175-261, R246Q)
# T8 sequence: T1 sequence with L43P, R72Q
# [14] = target: T9, PAX4 (Homo sapiens, UniProt O43316 9-242, F177Y)
# T9 sequence: T3 sequence with F169Y, K192R
# [15] = target: PROP1 (Homo sapiens, UniProt O75360 56-141)
# Sequence of PROP1 (Homo sapiens, UniProt O75360 56-141) (O75360 56-141): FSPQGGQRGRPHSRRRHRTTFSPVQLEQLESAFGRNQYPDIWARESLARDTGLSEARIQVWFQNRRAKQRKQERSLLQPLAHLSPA
# [16] = target: PROP1 (Homo sapiens, UniProt O75360 56-141, R99H)
# Sequence of PROP1 (Homo sapiens, UniProt O75360 56-141, R99H) (O75360 56-141 R99H): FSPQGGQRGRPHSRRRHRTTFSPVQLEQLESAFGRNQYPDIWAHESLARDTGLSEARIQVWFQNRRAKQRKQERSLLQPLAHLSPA
# [17] = target: ALX3 (Homo sapiens, UniProt O95076 139-225, L168Q)
# Sequence of ALX3 (Homo sapiens, UniProt O95076 139-225, L168Q) (O95076 139-225 L168Q): as the sequence (O95076 139-225 N203Q) above, with L30Q, Q65N counted along it
# [18] = target: ALX3 (Homo sapiens, UniProt O95076 139-225, L168V)
# Sequence of ALX3 (Homo sapiens, UniProt O95076 139-225, L168V) (O95076 139-225 L168V): as the sequence (O95076 139-225 N203Q) above, with L30V, Q65N counted along it
# [19] = target: PROP1 (Homo sapiens, UniProt O75360 56-141, F88S)
# Sequence of PROP1 (Homo sapiens, UniProt O75360 56-141, F88S) (O75360 56-141 F88S): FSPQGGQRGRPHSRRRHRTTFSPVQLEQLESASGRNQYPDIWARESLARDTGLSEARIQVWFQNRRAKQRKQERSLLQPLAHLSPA
# [20] = target: T10, PAX4 (Homo sapiens, UniProt O43316 9-242, R227W)
# T10 sequence: T3 sequence with K192R, R219W
# [21] = target: HOXA2 (Homo sapiens, UniProt O43364 129-215, Y150S)
# Sequence of HOXA2 (Homo sapiens, UniProt O43364 129-215, Y150S) (O43364 129-215 Y150S): as the sequence (O43364 129-215 R185T) above, with Y22S, T57R counted along it
# [22] = target: ALX3 (Homo sapiens, UniProt O95076 139-225, N203S)
# Sequence of ALX3 (Homo sapiens, UniProt O95076 139-225, N203S) (O95076 139-225 N203S): as the sequence (O95076 139-225 N203Q) above, with Q65S counted along it
# [23] = target: HOXA2 (Homo sapiens, UniProt O43364 129-215)
# Sequence of HOXA2 (Homo sapiens, UniProt O43364 129-215) (O43364 129-215): as the sequence (O43364 129-215 R185T) above, with T57R counted along it
# [24] = target: HOXB6 (Homo sapiens, UniProt P17509 132-218)
# Sequence of HOXB6 (Homo sapiens, UniProt P17509 132-218) (P17509 132-218): as the sequence (P17509 132-218 K202E) above, with E71K counted along it
# [25] = target: ALX4 (Homo sapiens, UniProt Q9H161 200-286)
# Sequence of ALX4 (Homo sapiens, UniProt Q9H161 200-286) (Q9H161 200-286): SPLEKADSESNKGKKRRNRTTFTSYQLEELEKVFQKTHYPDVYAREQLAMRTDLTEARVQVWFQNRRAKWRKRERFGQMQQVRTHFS
# [26] = target: ALX4 (Homo sapiens, UniProt Q9H161 200-286, Q225E)
# Sequence of ALX4 (Homo sapiens, UniProt Q9H161 200-286, Q225E) (Q9H161 200-286 Q225E): as the sequence (Q9H161 200-286) above, with Q26E counted along it
# [27] = target: T11, NKX2-6 (Homo sapiens, UniProt A6NCS4 118-204)
# T11 sequence: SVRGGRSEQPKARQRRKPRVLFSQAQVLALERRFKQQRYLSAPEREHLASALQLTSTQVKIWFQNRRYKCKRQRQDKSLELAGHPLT
# [28] = target: T12, NKX2-6 (Homo sapiens, UniProt A6NCS4 118-204, F151L)
# T12 sequence: T11 sequence with F34L
# [29] = target: HOXC10 (Homo sapiens, UniProt Q9NYD6 254-340)
# Sequence of HOXC10 (Homo sapiens, UniProt Q9NYD6 254-340) (Q9NYD6 254-340): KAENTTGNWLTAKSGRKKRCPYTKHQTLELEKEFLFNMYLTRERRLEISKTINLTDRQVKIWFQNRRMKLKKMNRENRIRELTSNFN
# [30] = target: HOXC10 (Homo sapiens, UniProt Q9NYD6 254-340, K271E)
# Sequence of HOXC10 (Homo sapiens, UniProt Q9NYD6 254-340, K271E) (Q9NYD6 254-340 K271E): as the sequence (Q9NYD6 254-340) above, with K18E counted along it
# [31] = target: VAX1 (Homo sapiens, UniProt Q5SQQ9 86-172)
# Sequence of VAX1 (Homo sapiens, UniProt Q5SQQ9 86-172) (Q5SQQ9 86-172): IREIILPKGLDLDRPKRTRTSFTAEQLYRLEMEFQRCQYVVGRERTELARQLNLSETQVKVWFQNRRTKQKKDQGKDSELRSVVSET
# [32] = target: VAX1 (Homo sapiens, UniProt Q5SQQ9 86-172, T142I)
# Sequence of VAX1 (Homo sapiens, UniProt Q5SQQ9 86-172, T142I) (Q5SQQ9 86-172 T142I): as the sequence (Q5SQQ9 86-172) above, with T57I counted along it
# [33] = target: VAX1 (Homo sapiens, UniProt Q5SQQ9 86-172, K157R)
# Sequence of VAX1 (Homo sapiens, UniProt Q5SQQ9 86-172, K157R) (Q5SQQ9 86-172 K157R): as the sequence (Q5SQQ9 86-172) above, with K72R counted along it
sequence,measurement,setting,value
CCCGGGCC,binding signal,[1],"9.16 upbm affinity estimate (log intensity, higher = more binding, comparable within an allelic series)"
same,binding signal,[2],"8.94 upbm affinity estimate (log intensity, higher = more binding, comparable within an allelic series)"
same,binding signal,[3],"9.02 upbm affinity estimate (log intensity, higher = more binding, comparable within an allelic series)"
same,binding signal,[4],"9.01 upbm affinity estimate (log intensity, higher = more binding, comparable within an allelic series)"
same,binding signal,[5],"9.18 upbm affinity estimate (log intensity, higher = more binding, comparable within an allelic series)"
same,binding signal,[6],"8.77 upbm affinity estimate (log intensity, higher = more binding, comparable within an allelic series)"
same,binding signal,[7],"7.21 upbm affinity estimate (log intensity, higher = more binding, comparable within an allelic series)"
same,binding signal,[8],"7.64 upbm affinity estimate (log intensity, higher = more binding, comparable within an allelic series)"
same,binding signal,[9],"9.07 upbm affinity estimate (log intensity, higher = more binding, comparable within an allelic series)"
same,binding signal,[10],"10.1 upbm affinity estimate (log intensity, higher = more binding, comparable within an allelic series)"
same,binding signal,[11],"8.94 upbm affinity estimate (log intensity, higher = more binding, comparable within an allelic series)"
same,binding signal,[12],"7.66 upbm affinity estimate (log intensity, higher = more binding, comparable within an allelic series)"
same,binding signal,[13],"9.15 upbm affinity estimate (log intensity, higher = more binding, comparable within an allelic series)"
same,binding signal,[14],"8.97 upbm affinity estimate (log intensity, higher = more binding, comparable within an allelic series)"
same,binding signal,[15],"6.58 upbm affinity estimate (log intensity, higher = more binding, comparable within an allelic series)"
same,binding signal,[16],"6.56 upbm affinity estimate (log intensity, higher = more binding, comparable within an allelic series)"
same,binding signal,[17],"7.63 upbm affinity estimate (log intensity, higher = more binding, comparable within an allelic series)"
same,binding signal,[18],"7.64 upbm affinity estimate (log intensity, higher = more binding, comparable within an allelic series)"
same,binding signal,[19],"6.14 upbm affinity estimate (log intensity, higher = more binding, comparable within an allelic series)"
same,binding signal,[20],"9.08 upbm affinity estimate (log intensity, higher = more binding, comparable within an allelic series)"
same,binding signal,[21],"10.2 upbm affinity estimate (log intensity, higher = more binding, comparable within an allelic series)"
same,binding signal,[22],"7.61 upbm affinity estimate (log intensity, higher = more binding, comparable within an allelic series)"
same,binding signal,[23],"7.08 upbm affinity estimate (log intensity, higher = more binding, comparable within an allelic series)"
same,binding signal,[24],"8.77 upbm affinity estimate (log intensity, higher = more binding, comparable within an allelic series)"
GATGAGGA,binding signal,[1],"11.4 upbm affinity estimate (log intensity, higher = more binding, comparable within an allelic series)"
same,binding signal,[2],"11.6 upbm affinity estimate (log intensity, higher = more binding, comparable within an allelic series)"
same,binding signal,[5],"11.3 upbm affinity estimate (log intensity, higher = more binding, comparable within an allelic series)"
CGTCCCGA,binding signal,[1],"9.52 upbm affinity estimate (log intensity, higher = more binding, comparable within an allelic series)"
same,binding signal,[2],"9.51 upbm affinity estimate (log intensity, higher = more binding, comparable within an allelic series)"
same,binding signal,[25],"8.27 upbm affinity estimate (log intensity, higher = more binding, comparable within an allelic series)"
same,binding signal,[5],"9.43 upbm affinity estimate (log intensity, higher = more binding, comparable within an allelic series)"
same,binding signal,[26],"8.37 upbm affinity estimate (log intensity, higher = more binding, comparable within an allelic series)"
same,binding signal,[13],"9.52 upbm affinity estimate (log intensity, higher = more binding, comparable within an allelic series)"
GAGTACTC,binding signal,[1],"12.4 upbm affinity estimate (log intensity, higher = more binding, comparable within an allelic series)"
same,binding signal,[2],"12.8 upbm affinity estimate (log intensity, higher = more binding, comparable within an allelic series)"
same,binding signal,[5],"12.3 upbm affinity estimate (log intensity, higher = more binding, comparable within an allelic series)"
same,binding signal,[13],"12.9 upbm affinity estimate (log intensity, higher = more binding, comparable within an allelic series)"
ACCCTTAC,binding signal,[1],"11.5 upbm affinity estimate (log intensity, higher = more binding, comparable within an allelic series)"
same,binding signal,[2],"11.7 upbm affinity estimate (log intensity, higher = more binding, comparable within an allelic series)"
same,binding signal,[5],"11.4 upbm affinity estimate (log intensity, higher = more binding, comparable within an allelic series)"
GCACGGGC,binding signal,[1],"9.59 upbm affinity estimate (log intensity, higher = more binding, comparable within an allelic series)"
same,binding signal,[2],"9.54 upbm affinity estimate (log intensity, higher = more binding, comparable within an allelic series)"
same,binding signal,[5],"9.58 upbm affinity estimate (log intensity, higher = more binding, comparable within an allelic series)"
same,binding signal,[13],"9.56 upbm affinity estimate (log intensity, higher = more binding, comparable within an allelic series)"
AGAAGCCG,binding signal,[1],"9.64 upbm affinity estimate (log intensity, higher = more binding, comparable within an allelic series)"
same,binding signal,[2],"9.7 upbm affinity estimate (log intensity, higher = more binding, comparable within an allelic series)"
same,binding signal,[5],"9.69 upbm affinity estimate (log intensity, higher = more binding, comparable within an allelic series)"
same,binding signal,[27],"9.29 upbm affinity estimate (log intensity, higher = more binding, comparable within an allelic series)"
same,binding signal,[13],"9.62 upbm affinity estimate (log intensity, higher = more binding, comparable within an allelic series)"
same,binding signal,[28],"9.27 upbm affinity estimate (log intensity, higher = more binding, comparable within an allelic series)"
CGTCGGGC,binding signal,[1],"9.35 upbm affinity estimate (log intensity, higher = more binding, comparable within an allelic series)"
same,binding signal,[2],"9.21 upbm affinity estimate (log intensity, higher = more binding, comparable within an allelic series)"
same,binding signal,[29],"10 upbm affinity estimate (log intensity, higher = more binding, comparable within an allelic series)"
same,binding signal,[5],"9.36 upbm affinity estimate (log intensity, higher = more binding, comparable within an allelic series)"
same,binding signal,[30],"10.1 upbm affinity estimate (log intensity, higher = more binding, comparable within an allelic series)"
same,binding signal,[13],"9.37 upbm affinity estimate (log intensity, higher = more binding, comparable within an allelic series)"
GCCACGCC,binding signal,[1],"9.91 upbm affinity estimate (log intensity, higher = more binding, comparable within an allelic series)"
same,binding signal,[2],"9.93 upbm affinity estimate (log intensity, higher = more binding, comparable within an allelic series)"
same,binding signal,[5],"9.88 upbm affinity estimate (log intensity, higher = more binding, comparable within an allelic series)"
same,binding signal,[7],"7.26 upbm affinity estimate (log intensity, higher = more binding, comparable within an allelic series)"
same,binding signal,[10],"10.2 upbm affinity estimate (log intensity, higher = more binding, comparable within an allelic series)"
same,binding signal,[13],"9.85 upbm affinity estimate (log intensity, higher = more binding, comparable within an allelic series)"
same,binding signal,[31],"7.13 upbm affinity estimate (log intensity, higher = more binding, comparable within an allelic series)"
same,binding signal,[32],"7.33 upbm affinity estimate (log intensity, higher = more binding, comparable within an allelic series)"
same,binding signal,[21],"10.4 upbm affinity estimate (log intensity, higher = more binding, comparable within an allelic series)"
same,binding signal,[23],"7.17 upbm affinity estimate (log intensity, higher = more binding, comparable within an allelic series)"
same,binding signal,[33],"7.18 upbm affinity estimate (log intensity, higher = more binding, comparable within an allelic series)"
CGTTTGGC,binding signal,[1],"9.62 upbm affinity estimate (log intensity, higher = more binding, comparable within an allelic series)"
same,binding signal,[2],"9.4 upbm affinity estimate (log intensity, higher = more binding, comparable within an allelic series)"
same,binding signal,[5],"9.47 upbm affinity estimate (log intensity, higher = more binding, comparable within an allelic series)"
same,binding signal,[13],"9.6 upbm affinity estimate (log intensity, higher = more binding, comparable within an allelic series)"
